Measured values as given in PubChem BioAssay.
Results with a measured potency or affinity are listed apart. Inconclusive results are not listed. Activity calls are given as the source filed them.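 Rule for the calls, unless noted: active = signal-lowering compounds whose fitted half-maximal concentration is at or below twice the top tested dose in every run; inconclusive = runs disagree, flat 30 to 70% inhibition, or poor curve fit; inactive = the rest.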

assay: RMG-1 ovarian cancer cell viability loss – cherry-pick, dose response (AID 687029;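 active = signal drop whose fitted half-maximal concentration is at most twice the top valid dose, in every test run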;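 note: cells exposed to compound for 96 hours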); conditions: RMG-1 viability, CellTiterGlo ATP luminescence, 96 h; series mostly up to 35 µM

Row | Compound | outcome
1 | COc1ccc(C(=O)CCS(=O)(=O)c2ccc(C)cc2)cc1OC | inactive
2 | COc1ccc([N+](=O)[O-])c(S(=O)(=O)c2ccccc2)n1 | inactive
3 | CCCCn1c(=O)[nH]c(=O)c2c1nc(Cn1ncc(Cl)c(Cl)c1=O)n2CCC | inactive
4 | C=C1C(=O)[C@]23C[C@H]1CC[C@H]2[C@]1(C)[C@@H](OC(C)=O)CC[C@@](C)(C(=O)O)[C@H]1C[C@@H]3O | inactive
5 | COc1ccc(OC)c2sc(N(CCCN(C)C)C(=O)CCS(=O)(=O)c3ccccc3)nc12 | inactive
6 | CNC(=O)c1cc(Oc2ccc(NC(=O)Nc3ccc(Cl)c(C(F)(F)F)c3)cc2)ccn1 | inactive
7 | CCCCCc1c(-c2ccccc2OC)ncn1CCc1ccccc1OC | inactive
8 | CCn1c2ccccc2c2cc(NC(=O)c3cc(OC)cc(OC)c3)ccc21 | inactive
9 | Cc1ccc2nc(NNC(=O)c3ccc(S(=O)(=O)N4CCc5ccccc5C4)cc3)sc2c1 | inactive
10 | CC(=O)c1sc(NC(=O)CCS(=O)(=O)c2ccc(Cl)cc2)nc1C | inactive
11 | O=[N+]([O-])c1cc2c(ccc3occc32)o1 | inactive
12 | O=C(Nc1ccccc1)Nc1cc(OCC(F)(F)F)cc(OCC(F)(F)F)c1 | inactive
13 | BrC(=C\c1ccccc1)/C=N/n1cnnc1 | inactive
14 | Cc1ccc(NC(=O)/C=C/c2ccc([N+](=O)[O-])s2)c(C)c1 | inactive
15 | O=C(Nc1ccc(Cl)cc1)/C(=C/c1cccc(O)c1)c1nc2ccccc2s1 | inactive
16 | Cn1nnnc1Sc1ncnc2scc(-c3ccc(Br)cc3)c12 | inactive
17 | CC(=O)Nc1ccc(NC(=O)c2nc(S(=O)(=O)Cc3ccccc3)ncc2Cl)cc1 | inactive
18 | CCCCCCCn1c2c(c(=N)c3c1CCC3)CCCC2 | inactive
19 | O=C(Cn1ncc(Cl)c(Cl)c1=O)Nc1ccc2c(c1)OCO2 | inactive
20 | COC1C(CO)OC(n2c3c(Cl)cccc3c3c4c(c5c6cccc(Cl)c6[nH]c5c32)C(=O)NC4=O)C(O)C1O (stereo not given) | inactive

Row | Compound | outcome
21 | C[C@H](NC(=O)c1ccco1)C(=O)Nc1cccc([N+](=O)[O-])c1 | inactive
22 | COc1ccc(CC2C(=O)NC(C)C(=O)N(C)C3Cc4ccc(cc4)Oc4cc(ccc4O)CC(C(=O)NC(C)C(=O)NC(C)C(=O)N2C)N(C)C3=O)cc1 (stereo not given) | inactive
23 | Cn1nnnc1Sc1ncnc2scc(-c3ccc[nH]3)c12 | inactive
24 | CCCCn1c(N)c(N(CCC(C)C)C(=O)COC(=O)c2ccc([N+](=O)[O-])s2)c(=O)[nH]c1=O | inactive
25 | C=C1C(=O)[C@@]23[C@H](O)C[C@@H]4C(C)(C)CC[C@H](O)[C@]4(C)[C@@H]2C[C@H](O)[C@@H]1[C@H]3O | inactive
26 | O=S(=O)(Nc1cc(Sc2ncn[nH]2)c(O)c2ccccc12)c1ccccc1 | inactive
27 | C[n+]1c2n(c3ccccc31)N=C(c1cc(C(C)(C)C)c(O)c(C(C)(C)C)c1)CS2 | inactive
28 | COC(=O)[C@]12CCCCC=C1N(Cc1cccc3ccccc13)C(=O)[C@H](CC(=O)N1CCN(C(=O)c3ccco3)CC1)C2 | inactive
29 | COC(=O)[C@@]12C[C@@H](CC(=O)N3CCN(C(=O)c4ccco4)CC3)C(=O)N(Cc3ccccc3)C1=CCC(C)(C)C2 | inactive
30 | C=C1C(=O)O[C@@H]2[C@H]1[C@@H](OC(=O)/C(C)=C/C)C/C(C)=C\C(=O)/C=C(\C)[C@@H]2O | inactive
31 | CCOc1ccc(C(=O)C(CN2CCOCC2)c2ccccc2)cc1 (stereo not given) | inactive
32 | O=C(c1ccco1)N1N=C(c2ccc(Br)cc2)CC1(O)C(F)(F)F (stereo not given) | inactive
33 | Cc1cc(C)c(C(=O)/C=C/c2cccc3ccccc23)c(=O)[nH]1 | inactive
34 | Cc1cccc(CS(=O)(=O)c2ncc(Cl)c(C(=O)Nc3ccc(F)cc3)n2)c1 | inactive
35 | COc1cccc2c1C(=O)c1c(O)c3c(c(O)c1C2=O)CC(O)(C(C)=NNC(=O)c1ccc(Cl)c(Cl)c1)CC3OC1CC(N)C(O)C(C)O1 (stereo not given) | inactive
36 | CC[C@]1(O)C[C@@H]2CN(CCc3c([nH]c4ccccc34)[C@@](C(=O)OC)(c3cc4c(cc3OC)N(C)[C@H]3[C@@](O)(C(=O)OC)[C@H](OC(C)=O)[C@]5(CC)C=CCN6CC[C@]43[C@@H]65)C2)C1 | inactive
37 | CN(N=Nc1nc[nH]c1C(N)=O)C1CCCCC1 | inactive
38 | COc1cc(C2C3=C(COC3=O)OC(C)(C)Oc3cc4c(cc32)OCO4)cc(OC)c1OC (stereo not given) | inactive
39 | CCCOc1ccc2[nH]c(C(=O)N/N=C/c3cc(OC)c(OC)c(OC)c3)cc2c1 | inactive
40 | Cc1ccc(S(=O)(=O)NCc2ccc(C(=O)N3CCN(c4ccc([N+](=O)[O-])cc4)CC3)cc2)cc1 | inactive

assay: CMV-driven luciferase expression suppression in HEK293 – cell-based, luminescence, dry powder, counter-screen for Pax8 inhibitor project, dose response (AID 743020); conditions: HEK293 CMV-luciferase reporter, SteadyGlo luminescence, 24 h; series mostly up to 35 µM;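 note: HEK293 cells stably expressing the CMV luciferase reporter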

Row | Compound | outcome
41 | COc1ccc(C(=O)CCS(=O)(=O)c2ccc(C)cc2)cc1OC | inactive
42 | COc1ccc([N+](=O)[O-])c(S(=O)(=O)c2ccccc2)n1 | inactive
43 | CCCCn1c(=O)[nH]c(=O)c2c1nc(Cn1ncc(Cl)c(Cl)c1=O)n2CCC | inactive
44 | C=C1C(=O)[C@]23C[C@H]1CC[C@H]2[C@]1(C)[C@@H](OC(C)=O)CC[C@@](C)(C(=O)O)[C@H]1C[C@@H]3O | inactive
45 | COc1ccc(OC)c2sc(N(CCCN(C)C)C(=O)CCS(=O)(=O)c3ccccc3)nc12 | inactive
46 | CNC(=O)c1cc(Oc2ccc(NC(=O)Nc3ccc(Cl)c(C(F)(F)F)c3)cc2)ccn1 | inactive
47 | CCCCCc1c(-c2ccccc2OC)ncn1CCc1ccccc1OC | inactive
48 | CCn1c2ccccc2c2cc(NC(=O)c3cc(OC)cc(OC)c3)ccc21 | inactive
49 | Cc1ccc2nc(NNC(=O)c3ccc(S(=O)(=O)N4CCc5ccccc5C4)cc3)sc2c1 | inactive
50 | CC(=O)c1sc(NC(=O)CCS(=O)(=O)c2ccc(Cl)cc2)nc1C | inactive
51 | O=[N+]([O-])c1cc2c(ccc3occc32)o1 | inactive
52 | O=C(Nc1ccccc1)Nc1cc(OCC(F)(F)F)cc(OCC(F)(F)F)c1 | inactive
53 | BrC(=C\c1ccccc1)/C=N/n1cnnc1 | inactive
54 | Cc1ccc(NC(=O)/C=C/c2ccc([N+](=O)[O-])s2)c(C)c1 | inactive
55 | O=C(Nc1ccc(Cl)cc1)/C(=C/c1cccc(O)c1)c1nc2ccccc2s1 | inactive
56 | Cn1nnnc1Sc1ncnc2scc(-c3ccc(Br)cc3)c12 | inactive
57 | CC(=O)Nc1ccc(NC(=O)c2nc(S(=O)(=O)Cc3ccccc3)ncc2Cl)cc1 | inactive
58 | CCCCCCCn1c2c(c(=N)c3c1CCC3)CCCC2 | inactive
59 | O=C(Cn1ncc(Cl)c(Cl)c1=O)Nc1ccc2c(c1)OCO2 | inactive
60 | COC1C(CO)OC(n2c3c(Cl)cccc3c3c4c(c5c6cccc(Cl)c6[nH]c5c32)C(=O)NC4=O)C(O)C1O (stereo not given) | inactive

Row | Compound | outcome
61 | C[C@H](NC(=O)c1ccco1)C(=O)Nc1cccc([N+](=O)[O-])c1 | inactive
62 | COc1ccc(CC2C(=O)NC(C)C(=O)N(C)C3Cc4ccc(cc4)Oc4cc(ccc4O)CC(C(=O)NC(C)C(=O)NC(C)C(=O)N2C)N(C)C3=O)cc1 (stereo not given) | inactive
63 | Cn1nnnc1Sc1ncnc2scc(-c3ccc[nH]3)c12 | inactive
64 | CCCCn1c(N)c(N(CCC(C)C)C(=O)COC(=O)c2ccc([N+](=O)[O-])s2)c(=O)[nH]c1=O | inactive
65 | C=C1C(=O)[C@@]23[C@H](O)C[C@@H]4C(C)(C)CC[C@H](O)[C@]4(C)[C@@H]2C[C@H](O)[C@@H]1[C@H]3O | inactive
66 | O=S(=O)(Nc1cc(Sc2ncn[nH]2)c(O)c2ccccc12)c1ccccc1 | inactive
67 | C[n+]1c2n(c3ccccc31)N=C(c1cc(C(C)(C)C)c(O)c(C(C)(C)C)c1)CS2 | inactive
68 | COC(=O)[C@]12CCCCC=C1N(Cc1cccc3ccccc13)C(=O)[C@H](CC(=O)N1CCN(C(=O)c3ccco3)CC1)C2 | inactive
69 | COC(=O)[C@@]12C[C@@H](CC(=O)N3CCN(C(=O)c4ccco4)CC3)C(=O)N(Cc3ccccc3)C1=CCC(C)(C)C2 | inactive
70 | C=C1C(=O)O[C@@H]2[C@H]1[C@@H](OC(=O)/C(C)=C/C)C/C(C)=C\C(=O)/C=C(\C)[C@@H]2O | inactive
71 | CCOc1ccc(C(=O)C(CN2CCOCC2)c2ccccc2)cc1 (stereo not given) | inactive
72 | O=C(c1ccco1)N1N=C(c2ccc(Br)cc2)CC1(O)C(F)(F)F (stereo not given) | inactive
73 | Cc1cc(C)c(C(=O)/C=C/c2cccc3ccccc23)c(=O)[nH]1 | inactive
74 | Cc1cccc(CS(=O)(=O)c2ncc(Cl)c(C(=O)Nc3ccc(F)cc3)n2)c1 | inactive
75 | COc1cccc2c1C(=O)c1c(O)c3c(c(O)c1C2=O)CC(O)(C(C)=NNC(=O)c1ccc(Cl)c(Cl)c1)CC3OC1CC(N)C(O)C(C)O1 (stereo not given) | inactive
76 | CC[C@]1(O)C[C@@H]2CN(CCc3c([nH]c4ccccc34)[C@@](C(=O)OC)(c3cc4c(cc3OC)N(C)[C@H]3[C@@](O)(C(=O)OC)[C@H](OC(C)=O)[C@]5(CC)C=CCN6CC[C@]43[C@@H]65)C2)C1 | inactive
77 | CN(N=Nc1nc[nH]c1C(N)=O)C1CCCCC1 | inactive
78 | COc1cc(C2C3=C(COC3=O)OC(C)(C)Oc3cc4c(cc32)OCO4)cc(OC)c1OC (stereo not given) | inactive
79 | CCCOc1ccc2[nH]c(C(=O)N/N=C/c3cc(OC)c(OC)c(OC)c3)cc2c1 | inactive
80 | Cc1ccc(S(=O)(=O)NCc2ccc(C(=O)N3CCN(c4ccc([N+](=O)[O-])cc4)CC3)cc2)cc1 | inactive
